HT1080 IDH1KD tx: kills HT-1080 cells with IDH1 knockdown | HT-1080 IDH1 knockdown viability, ATP luminescence, 48 h | Potency, µM (highest dose often 46.1 µM), actives largely listed as cytotoxic | AID 686971 | hit rate 2% among 360,000
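% activity derives from luminescence (CellTiter-Glo), normalised to DMSO and no-cell wells. HT-1080-IDH1KD cells, 750/well, had 48 h compound exposure at 37 °C.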
HT1080-NT tox: kills 2HG-producing HT-1080-NT fibrosarcoma cells | AID 686970 | HT-1080-NT fibrosarcoma viability, CellTiter-Glo ATP luminescence, 48 h | Potency, µM (highest dose often 46.1 µM), actives largely listed as cytotoxic | hit rate 1.6% among 360,000;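 further: NT is the 2HG producing partner of a matched IDH1 knockdown line; nearly all actives have a fitted effect of over 55% in size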
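Read-out is CellTiter-Glo luminescence after 10 minutes at room temperature, following 48 hours' compound treatment of HT-1080-NT cells (750 cells/well, RPMI, 5% FBS, 37 degrees C).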
IL1B secr inh: inhibitors of inflammasome signaling (IL-1 beta secretion); THP-1 LPS/ATP IL-1B secretion, AlphaLISA, 16 h; active compounds read low; activity change, % at 57.5 µM; hit rate 4.7% among 360,000; AID 743279; in the data active means activity change below about -50%; inconclusive means mostly about -30% to -49%
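Secreted IL-1B measured by AlphaLISA bead assay after 16 h compound exposure of THP-1 cells; compounds (final up to 57.5 uM) added 1 h before LPS (250 ng/mL) and ATP (1.25 mM) stimulation; lower signal means less secretion.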
TDP1 cell CPT: growth inhibition of DT40 Tdp1-/-;hTDP1 cells with camptothecin (screen for TDP1 inhibitors); AID 686979; Potency, µM (doses to about 46.2 µM), most hits filed as inhibitors; hit rate 12% among 420,000; chicken DT40 Tdp1-/-;hTDP1 cells + 20 nM CPT, ATP luminescence, 48 h; further: nearly all actives have a fitted effect of over 55% in size
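Chicken DT40 Tdp1-/- cells complemented with human TDP1, 400 cells/well, exposed to compounds plus 20 nM camptothecin for at least 48 h at 37 C; viability read as ATP content by CellTiter-Glo luminescence.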
TDP1 cell noCPT: qHTS for Inhibitors of human tyrosyl-DNA phosphodiesterase 1 (TDP1): qHTS in cells in absence of CPT; DT40 Tdp1-/- hTDP1 cells, no CPT, ATP luminescence, 48 h; Potency, µM (titrated, usually from 46.2 µM), hits mostly inhibitors; hit rate 15% among 420,000; further: nearly all actives have a fitted effect of over 55% in size
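Readout: luminescence from CellTiter-Glo after 30 min in the dark at RT. Cells: DT40 Tdp1-/- with stable hTDP1, 400/well. Exposure: compounds alone, ≥48 hr, 37 °C.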
Numbers stand for hits; . = inactive; ? = inconclusive; / = no result shown; [ ] = dose if it differs, or a comment. Shown are actives, neighbours in structure and some others; about 19% of the full set was active somewhere. Unless noted, the call rests on the fitted dose curve; in most records, active means well fitted curve in the direction sought with a large enough effect; inconclusive means small, poorly fitted or top-dose-only effect, or another doubt; inactive means no such curve, though single readings can be large; an effect the other way counts as inactive or inconclusive.

SMILES	HT1080 IDH1KD tx	HT1080-NT tox	IL1B secr inh	TDP1 cell CPT	TDP1 cell noCPT
COc1ccccc1CCNC(=O)CCn1c(=O)c2cccn2c2ccc(F)cc21	.	.	.	23µM	12µM
Cc1ccc(NC(=O)c2cc(S(=O)(=O)NC3CCCCC3)ccc2F)cc1Cl	/	/	/	23µM	21µM
COc1ccc(Br)cc1CNC(=O)CCSCc1ccc(Cl)cc1	/	/	/	?	25.9µM
Cc1ccc(C(=O)NC(=S)NCc2ccccc2)cc1Br	.	.	.	?	?
COc1ccccc1NC(=O)Cn1c(=O)n(Cc2ccc3c(c2)OCO3)c(=O)c2oc3ccccc3c21	/	/	/	.	.
Cc1sc2nc(CSCC(=O)Nc3ccc(Cl)cc3F)[nH]c(=O)c2c1C	.	.	.	.	.
COc1ccccc1CCn1c(=O)c(CCc2ccccc2)nc2cncnc21	/	/	/	.	.
CCCCn1nnnc1C(c1ccccc1)N1CCN(c2c(Cl)cncc2Cl)CC1 (configuration not stated)	?	?	.	?	16.4µM
COc1cc2cc(C)nc(Cc3cccc4ccccc34)c2cc1OC	?	?	.	14.6µM	23.1µM
Cc1cc(C)cc(OCC(=O)Nc2nc(-c3cccnc3)cs2)c1	.	.	.	15µM	9.2µM
CCC/C(O)=C1\C(=O)CC(C)(C)CC1=Nc1cccc([N+](=O)[O-])c1	.	.	.	?	?
O=C1NC(=O)C2(N1)C(=O)c1cccc3cccc2c13 (configuration not stated)	.	.	.	.	?
COc1ccc(NC(=O)CN(C)S(=O)(=O)c2ccc3nc(C)sc3c2)cc1	/	/	/	.	.
Cc1cc(NC(=O)OC2CCCCC2)ccc1[N+](=O)[O-]	.	.	-51.2	.	?
Fc1ccc(COc2ccc(C(=S)N3CCCC3)cc2)cc1	.	.	.	.	?
CCOC(=O)N1CCC(NC(=O)c2oc3c(C)c(C)ccc3c2C)CC1	.	.	.	20.6µM	?
COc1ccc(CNC(=O)Nc2ccc3c(c2)N(C)C(=O)c2ccccc2S3)cc1	/	/	/	?	21µM
COc1ccc(CCNC(=O)C(C)n2nc(C)c3sc4ccccc4c3c2=O)cc1OC (configuration not stated)	/	/	/	15µM	18µM
CC1N=C2c3ccccc3N=C(SCC(=O)NCCc3ccccc3)N2C1=O (configuration not stated)	/	/	/	.	.
O=C1c2ccccc2C(=O)c2c1cccc2N1CCCC1	.	.	.	?	8.2µM
O=C(c1ccc(Cl)c(S(=O)(=O)N2CCCC2)c1)N1CCCCC1	.	.	.	.	?
CCC(=O)N1CCN(CCN=CC2=C(O)CC(C)(C)CC2=O)CC1	.	.	.	.	.
COc1ccc(NC(=O)c2cccc3c2C(=O)c2ccc(-c4cnc(OC)nc4)cc2S3(=O)=O)cc1	.	.	.	.	.
CC(C)NC(=O)COC(=O)CNC(=O)c1cc(Cl)cc([N+](=O)[O-])c1	.	.	.	.	.
CCc1ccc(CNC(=O)C2CCCN(c3nnc(C)c4c(C)n(-c5ccc(OC)cc5)nc34)C2)cc1 (configuration not stated)	/	/	/	4.61µM	3.26µM
SMILES	HT1080 IDH1KD tx	HT1080-NT tox	IL1B secr inh	TDP1 cell CPT	TDP1 cell noCPT
Cc1ccc(CNC(C)(C)CO)cc1	.	.	.	.	?
Cc1cccc(NC(=O)c2cccc(NC(=O)c3ccccc3)c2)n1	.	.	.	4.1µM	?
CCOC(=O)C1(C)CCCN(C(=O)c2ccccc2)C1 (configuration not stated)	.	.	.	?	.
CN1CCC(=NNC(=O)CN(c2ccc([N+](=O)[O-])cc2)S(=O)(=O)c2ccccc2)CC1	?	?	.	.	.
O=C(COC(=O)c1cc(Br)ccc1O)c1ccc(F)cc1	.	.	.	.	.
CCn1ncc(C2=NOC(C(=O)NCCc3ccccc3)C2)c1C (configuration not stated)	.	.	.	.	.
COc1cc(C#Cc2c(-c3cncn3C)n(C)c3ccc(-c4cnc(OC)nc4)cc23)cc(OC)c1	?	?	-58	16µM	?
Cc1ccccc1CNC(=O)Nc1ccc2c(c1)N(C)C(=O)c1ccccc1S2	/	/	/	16µM	16µM
CCN(CC)c1ccc(NC2=C(Cl)C(=O)c3ccccc3C2=O)cc1	?	?	-108	10µM	13µM
COc1ccc(OC)c(-c2cc(C(=O)N/N=C/c3ccc(F)cc3)c3ccccc3n2)c1	.	.	/	5.17µM	1.03µM
COc1cccc(-n2nc(-c3ccnn3-c3ccc(C)cc3)c(=O)n(C)c2=O)c1	.	.	-57.0	?	.
CNc1ccc(/C=C(\C#N)C(=O)Nc2ccccn2)cc1[N+](=O)[O-]	.	.	.	.	.
COCCNc1oc(/C=C/c2ccccc2OC)nc1S(=O)(=O)c1ccccc1	.	.	.	?	?
Cc1ccc(S(=O)(=O)Nc2ccc3c(c2)CCCN3C(=O)c2cccs2)cc1C	/	/	/	21µM	16µM
NNC(=O)C(=O)Nc1ccc(O)cc1	?	7.31µM	.	.	.
COc1ccc(OC)c(-c2csc(NC(=O)CN3C(=O)C4CCCCC4C3=O)n2)c1 (configuration not stated)	.	.	-56	.	.
CCCCNC(=O)c1onc(CSc2nc3ccccc3[nH]2)c1C(=O)NCCCC	.	.	.	?	?
COc1cc(C(O)c2nc(-c3cccc(C(F)(F)F)c3)cs2)ccc1F (configuration not stated)	?	?	?	16µM	?
CCCCOc1ccc(/C=C/C(=O)Nc2ccc([N+](=O)[O-])cc2C)cc1	.	.	.	?	?
CC[C@H](C)[C@@H]1NC(=O)[C@H]([C@@H](C)CC)NC(=O)[C@@H](CC(C)C)NC(=O)[C@H](Cc2ccccc2)NC(=O)[C@H](Cc2ccccc2)NC(=O)[C@@H]2CCCN2C(=O)[C@@H]2CCCN2C(=O)[C@H](C(C)C)NC(=O)[C@H](CC(C)C)NC1=O	?	?	.	6.5µM	8.2µM
CCC(c1nnnn1-c1ccc2c(c1)OCCO2)N1CCN(c2ccc(OC)cc2)CC1 (configuration not stated)	.	.	.	20.6µM	?
O=C(Nc1ccc(S(=O)(=O)Nc2ncccn2)cc1)c1ccc(F)c(S(=O)(=O)N2CCOCC2)c1	.	.	.	?	.
CCOc1cc(C)nc(N2CCC(C(=O)NC3CC3)CC2)n1	.	.	.	.	.
N=c1c(C(=O)NCCN2CCOCC2)cc2c(=O)n3ccccc3nc2n1Cc1ccc(F)cc1	.	.	?	?	.
CCc1ccc(NC(=O)Cn2c(=O)n(-c3cccc(OC)c3)c(=O)c3c(C)c(C(=O)N(C)C)sc32)cc1	/	/	/	.	.
O=C(c1[nH]ncc1-c1cccc(Br)c1)C1CO1 (configuration not stated)	?	26µM	-96	1.6µM	1.8µM
Cc1c(O)ccc(/C(Cc2ccc3ccccc3n2)=N\O)c1O	.	.	-67	21µM	21µM
O=C(OCCc1cc2ccccc2c(=O)o1)c1ccccc1C(F)(F)F	.	.	.	?	?

Assay outcomes: PubChem BioAssay, National Center for Advancing Translational Sciences (NCATS)
